From the supplement of paper PMC10849652
The full data set covers some 7,900 targets. This sample favours those with a hit. About 0.6% of all pairs of compound and target were hits. Unmarked numbers belong to inactive results.

UniProt Q10471, sequence (Q10471 whole entry, looked up): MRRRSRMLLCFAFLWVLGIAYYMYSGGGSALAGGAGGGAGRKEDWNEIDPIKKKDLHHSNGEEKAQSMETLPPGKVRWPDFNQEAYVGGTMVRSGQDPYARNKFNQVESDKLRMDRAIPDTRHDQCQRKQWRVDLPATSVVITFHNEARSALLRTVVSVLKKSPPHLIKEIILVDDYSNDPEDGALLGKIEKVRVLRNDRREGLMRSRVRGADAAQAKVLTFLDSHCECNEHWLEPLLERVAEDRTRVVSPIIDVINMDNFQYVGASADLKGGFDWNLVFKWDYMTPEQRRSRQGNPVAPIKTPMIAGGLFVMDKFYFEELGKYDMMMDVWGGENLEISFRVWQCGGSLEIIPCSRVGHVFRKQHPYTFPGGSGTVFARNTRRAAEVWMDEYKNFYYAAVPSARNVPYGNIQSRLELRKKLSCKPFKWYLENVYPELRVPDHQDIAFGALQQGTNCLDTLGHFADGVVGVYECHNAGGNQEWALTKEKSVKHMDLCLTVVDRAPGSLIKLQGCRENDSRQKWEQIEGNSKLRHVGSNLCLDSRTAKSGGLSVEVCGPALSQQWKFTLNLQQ
UniProt P52597, sequence (P52597 whole entry, looked up): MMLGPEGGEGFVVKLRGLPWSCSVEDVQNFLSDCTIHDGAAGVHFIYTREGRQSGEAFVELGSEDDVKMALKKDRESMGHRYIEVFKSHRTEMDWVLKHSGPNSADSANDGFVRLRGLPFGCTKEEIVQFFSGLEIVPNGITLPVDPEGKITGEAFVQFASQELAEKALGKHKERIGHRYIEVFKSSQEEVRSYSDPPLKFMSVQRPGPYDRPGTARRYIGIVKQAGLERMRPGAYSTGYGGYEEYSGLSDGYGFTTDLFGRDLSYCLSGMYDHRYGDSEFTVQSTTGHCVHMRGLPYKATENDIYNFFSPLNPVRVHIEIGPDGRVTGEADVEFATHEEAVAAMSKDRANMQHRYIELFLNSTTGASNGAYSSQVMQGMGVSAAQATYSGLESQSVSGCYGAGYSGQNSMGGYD
UniProt P14324, sequence (P14324 whole entry, looked up): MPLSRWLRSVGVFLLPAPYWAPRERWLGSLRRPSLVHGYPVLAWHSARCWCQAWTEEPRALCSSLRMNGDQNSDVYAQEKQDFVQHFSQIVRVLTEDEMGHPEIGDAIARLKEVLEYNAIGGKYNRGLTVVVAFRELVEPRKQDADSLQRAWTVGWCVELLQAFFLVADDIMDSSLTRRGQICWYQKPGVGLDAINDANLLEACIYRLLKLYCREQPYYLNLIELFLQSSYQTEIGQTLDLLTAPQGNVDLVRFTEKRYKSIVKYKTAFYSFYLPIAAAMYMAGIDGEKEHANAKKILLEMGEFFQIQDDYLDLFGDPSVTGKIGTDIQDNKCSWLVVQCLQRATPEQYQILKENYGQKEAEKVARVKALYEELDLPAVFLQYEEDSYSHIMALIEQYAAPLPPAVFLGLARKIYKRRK
UniProt Q02790, sequence (Q02790 whole entry, looked up): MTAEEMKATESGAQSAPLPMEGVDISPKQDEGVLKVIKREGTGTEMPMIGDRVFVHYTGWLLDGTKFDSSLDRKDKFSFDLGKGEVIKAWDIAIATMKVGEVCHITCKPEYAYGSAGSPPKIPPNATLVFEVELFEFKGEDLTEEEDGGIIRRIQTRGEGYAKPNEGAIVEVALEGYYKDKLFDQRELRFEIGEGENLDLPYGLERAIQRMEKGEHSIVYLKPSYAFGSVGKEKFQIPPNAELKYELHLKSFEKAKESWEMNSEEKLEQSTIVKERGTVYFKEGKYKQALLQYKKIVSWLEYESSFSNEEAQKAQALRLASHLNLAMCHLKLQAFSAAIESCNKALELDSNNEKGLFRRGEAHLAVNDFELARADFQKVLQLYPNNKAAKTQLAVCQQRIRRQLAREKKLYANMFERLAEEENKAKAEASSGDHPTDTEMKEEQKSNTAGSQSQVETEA
UniProt P55084, sequence (P55084 whole entry, looked up): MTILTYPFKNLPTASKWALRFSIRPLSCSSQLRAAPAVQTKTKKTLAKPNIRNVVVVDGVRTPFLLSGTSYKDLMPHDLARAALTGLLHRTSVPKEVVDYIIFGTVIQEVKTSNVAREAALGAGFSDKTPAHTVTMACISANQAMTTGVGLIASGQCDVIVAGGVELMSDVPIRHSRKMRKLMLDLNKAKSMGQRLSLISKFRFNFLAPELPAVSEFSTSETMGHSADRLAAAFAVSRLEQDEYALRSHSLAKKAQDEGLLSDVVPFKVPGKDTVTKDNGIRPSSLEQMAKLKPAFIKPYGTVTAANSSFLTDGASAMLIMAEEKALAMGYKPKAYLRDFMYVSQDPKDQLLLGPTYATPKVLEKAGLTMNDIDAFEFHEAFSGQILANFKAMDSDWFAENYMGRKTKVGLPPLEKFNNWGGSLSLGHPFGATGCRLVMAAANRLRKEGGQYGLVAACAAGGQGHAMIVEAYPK
UniProt Q8TEQ6, sequence (Q8TEQ6 whole entry, looked up): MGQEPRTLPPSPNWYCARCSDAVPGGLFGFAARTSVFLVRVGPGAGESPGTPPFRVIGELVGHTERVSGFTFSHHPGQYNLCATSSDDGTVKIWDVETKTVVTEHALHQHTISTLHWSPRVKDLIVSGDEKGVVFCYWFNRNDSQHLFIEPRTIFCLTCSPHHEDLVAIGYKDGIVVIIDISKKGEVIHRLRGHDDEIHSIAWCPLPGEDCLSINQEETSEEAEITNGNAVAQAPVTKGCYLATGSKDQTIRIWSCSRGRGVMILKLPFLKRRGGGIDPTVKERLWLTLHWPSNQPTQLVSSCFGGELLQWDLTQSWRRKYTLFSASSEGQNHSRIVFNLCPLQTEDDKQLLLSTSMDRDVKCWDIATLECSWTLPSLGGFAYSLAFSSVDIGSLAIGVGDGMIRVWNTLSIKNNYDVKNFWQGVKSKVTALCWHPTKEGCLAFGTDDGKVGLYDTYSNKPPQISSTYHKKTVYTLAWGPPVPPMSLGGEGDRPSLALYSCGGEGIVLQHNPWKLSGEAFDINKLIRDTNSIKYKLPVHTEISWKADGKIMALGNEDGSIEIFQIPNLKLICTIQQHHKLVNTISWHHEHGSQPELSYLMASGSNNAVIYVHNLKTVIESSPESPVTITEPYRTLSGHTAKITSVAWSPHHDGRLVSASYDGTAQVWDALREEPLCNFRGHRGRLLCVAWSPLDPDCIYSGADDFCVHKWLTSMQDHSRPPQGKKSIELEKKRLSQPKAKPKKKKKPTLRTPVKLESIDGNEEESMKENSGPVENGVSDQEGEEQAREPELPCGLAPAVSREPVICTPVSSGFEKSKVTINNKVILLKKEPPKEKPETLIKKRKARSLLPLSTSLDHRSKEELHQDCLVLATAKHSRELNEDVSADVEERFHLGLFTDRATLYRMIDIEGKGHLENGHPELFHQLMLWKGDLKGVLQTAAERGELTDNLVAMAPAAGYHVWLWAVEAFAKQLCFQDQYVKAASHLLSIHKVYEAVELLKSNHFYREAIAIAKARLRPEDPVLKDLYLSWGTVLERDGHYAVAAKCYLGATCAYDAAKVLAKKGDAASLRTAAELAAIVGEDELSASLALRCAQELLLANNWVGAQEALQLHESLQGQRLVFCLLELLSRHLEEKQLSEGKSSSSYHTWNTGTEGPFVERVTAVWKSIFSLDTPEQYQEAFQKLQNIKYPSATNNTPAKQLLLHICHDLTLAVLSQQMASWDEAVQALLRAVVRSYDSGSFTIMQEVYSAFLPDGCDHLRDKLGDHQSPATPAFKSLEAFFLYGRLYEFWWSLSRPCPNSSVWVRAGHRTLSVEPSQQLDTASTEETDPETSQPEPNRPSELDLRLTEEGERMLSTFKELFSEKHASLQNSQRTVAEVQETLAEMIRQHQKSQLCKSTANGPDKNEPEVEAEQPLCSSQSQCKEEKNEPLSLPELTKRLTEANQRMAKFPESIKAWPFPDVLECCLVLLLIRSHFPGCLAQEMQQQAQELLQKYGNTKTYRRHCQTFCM
UniProt P46976, sequence (P46976 whole entry, looked up): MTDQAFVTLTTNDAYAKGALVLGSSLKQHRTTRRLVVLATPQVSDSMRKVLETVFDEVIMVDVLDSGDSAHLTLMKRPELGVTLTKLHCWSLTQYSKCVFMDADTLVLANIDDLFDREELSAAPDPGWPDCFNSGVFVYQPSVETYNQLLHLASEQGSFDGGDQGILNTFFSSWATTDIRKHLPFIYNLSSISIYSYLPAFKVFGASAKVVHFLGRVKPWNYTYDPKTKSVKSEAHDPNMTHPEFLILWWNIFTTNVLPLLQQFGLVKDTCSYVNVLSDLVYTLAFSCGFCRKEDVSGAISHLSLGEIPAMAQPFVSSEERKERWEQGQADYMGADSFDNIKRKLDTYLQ
UniProt Q00688, sequence (Q00688 whole entry, looked up): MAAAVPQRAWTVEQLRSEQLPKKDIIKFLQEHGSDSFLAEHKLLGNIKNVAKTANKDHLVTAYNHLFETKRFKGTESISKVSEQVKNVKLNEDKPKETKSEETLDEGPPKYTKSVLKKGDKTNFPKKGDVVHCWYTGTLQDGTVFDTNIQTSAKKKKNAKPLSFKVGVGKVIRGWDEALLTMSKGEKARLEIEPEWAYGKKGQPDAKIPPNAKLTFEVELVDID
UniProt P30519, sequence (P30519 whole entry, looked up): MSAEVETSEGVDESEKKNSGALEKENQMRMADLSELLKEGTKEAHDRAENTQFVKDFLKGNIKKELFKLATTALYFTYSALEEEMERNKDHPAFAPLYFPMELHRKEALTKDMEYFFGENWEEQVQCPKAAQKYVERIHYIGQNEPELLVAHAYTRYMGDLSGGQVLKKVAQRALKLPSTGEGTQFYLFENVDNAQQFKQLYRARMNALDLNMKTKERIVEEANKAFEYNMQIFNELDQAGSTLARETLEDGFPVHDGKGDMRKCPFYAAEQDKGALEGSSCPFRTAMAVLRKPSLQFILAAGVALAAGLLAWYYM
UniProt P69905, sequence (P69905 whole entry, looked up): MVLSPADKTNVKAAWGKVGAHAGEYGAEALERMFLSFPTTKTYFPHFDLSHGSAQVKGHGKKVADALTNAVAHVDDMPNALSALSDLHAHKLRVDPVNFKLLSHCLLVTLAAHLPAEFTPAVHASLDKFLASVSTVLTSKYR

These targets were tested with CC1=CC=C(C=C1)SC2=C3C=C(SC3=CN=C2)C(=O)N (assay: log2 fold change, soluble protein after heating vs DMSO (PISA); higher = thermal stabilisation; K562 cells, 10 uM, 30 min; active = over 0.2 and 3.5 SD of the protein, either way, in both replicates (recomputed)).
Outline: (§1)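 Values are thermal stability changes relative to control samples and are taken from duplicates. They are stated as log2 fold changes. Before quantification by TMTpro 16plex LC-MS/MS with equalised channel sums, K562 cells at 2×10^6 cells/mL were treated with 10 μM compound for 30 min, heated in aliquots for 3 min across 48°C-58°C, pooled, extracted in PBS with 0.5% NP-40 at 4°C, and centrifuged at 21,000xg for 90 min to give the soluble supernatant.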
HADHB (UniProt P55084) was tested, and the log2 fold change was -0.002. GDPD1 (UniProt Q8N9F7) was tested, and the log2 fold change was 0.022. For HBZ (UniProt P02008), the log2 fold change was 0.025. For FNTA (UniProt P49354), the log2 fold change was 0.048. Target FUBP3 (UniProt Q96I24) has a log2 fold change of 0.01. FAM91A1 (UniProt Q658Y4) was tested, and the log2 fold change was -0.036. Work on GTF3C4 (UniProt Q9UKN8) yielded a log2 fold change of 0.038. In the case of HSPA8 (UniProt E9PK54), the log2 fold change is reported as -0.123. GNPAT (UniProt O15228) was tested, and the log2 fold change was 0.007. GTF2A2 (UniProt P52657) gave a log2 fold change of 0.052. HBA1 (UniProt P69905) was tested, and the log2 fold change was 0.071. With GDI1 (UniProt P31150) the log2 fold change was -0.003. HMOX2 (UniProt P30519) gave a log2 fold change of 0.036. In the case of HMGN2 (UniProt P05204), the log2 fold change is reported as -0.038. Target GYG1 (UniProt P46976) has a log2 fold change of -0.041. FKBP3 (UniProt Q00688) showed a log2 fold change of 0.009. For HEATR5B (UniProt Q9P2D3), the log2 fold change was 0.03. Work on FKBP4 (UniProt Q02790) yielded a log2 fold change of 0.015. H2AFX (UniProt P16104) was tested, and the log2 fold change was -0.231. GUSB (UniProt P08236) gave a log2 fold change of -0.027. HDAC6 (UniProt Q9UBN7) was tested, and the log2 fold change was 0.022. In the case of FBXO42 (UniProt Q6P3S6), the log2 fold change is reported as -0.038. With HP1BP3 (UniProt Q5SSJ5) the log2 fold change was -0.025. GEMIN5 (UniProt Q8TEQ6) showed a log2 fold change of 0.009. With HSD17B12 (UniProt Q53GQ0) the log2 fold change was 0. With HNRNPF (UniProt P52597) the log2 fold change was -0.032. For GALNT2 (UniProt Q10471), the log2 fold change was 0.016. Target IFT80 isoform 3 (UniProt Q9P2H3) has a log2 fold change of 0.004. Target GEMIN6 (UniProt Q8WXD5) has a log2 fold change of 0.014. For FDPS (UniProt P14324), the log2 fold change was 0.109. For GNAS (UniProt Q5JWF2), the log2 fold change was -0.014. With GOPC (UniProt Q9HD26) the log2 fold change was -0.051. With FDXR isoform 7 (UniProt P22570) the log2 fold change was -0.039. Target HECTD1 (UniProt Q9ULT8) has a log2 fold change of 0.144. With GLUL (UniProt P15104) the log2 fold change was 0.055.

Each target was assayed with CC1=NC(=CC=C1)C2=C(N=C(N2)C(C)(C)C)C3=CC4=NC=CN=C4C=C3 in the same assay as above.
Outline: as §1
HADHB (UniProt P55084) gave a log2 fold change of -0.012. GDPD1 (UniProt Q8N9F7) gave a log2 fold change of -0.07. HBZ (UniProt P02008) gave a log2 fold change of 0.042. Target FNTA (UniProt P49354) has a log2 fold change of -0.011. FUBP3 (UniProt Q96I24) showed a log2 fold change of 0.122. In the case of FAM91A1 (UniProt Q658Y4), the log2 fold change is reported as -0.048. GTF3C4 (UniProt Q9UKN8) showed a log2 fold change of 0.008. In the case of HSPA8 (UniProt E9PK54), the log2 fold change is reported as 0.006. For GNPAT (UniProt O15228), the log2 fold change was 0. Work on GTF2A2 (UniProt P52657) yielded a log2 fold change of 0.03. For HBA1 (UniProt P69905), the log2 fold change was 0.018. Target GDI1 (UniProt P31150) has a log2 fold change of 0.009. For HMOX2 (UniProt P30519), the log2 fold change was -0.019. HMGN2 (UniProt P05204) showed a log2 fold change of 0.047. With GYG1 (UniProt P46976) the log2 fold change was -0.029. FKBP3 (UniProt Q00688) gave a log2 fold change of 0.122. For HEATR5B (UniProt Q9P2D3), the log2 fold change was 0.022. Work on FKBP4 (UniProt Q02790) yielded a log2 fold change of 0.045. Target H2AFX (UniProt P16104) has a log2 fold change of -0.073. GUSB (UniProt P08236) gave a log2 fold change of -0.073. HDAC6 (UniProt Q9UBN7) was tested, and the log2 fold change was -0.091. With FBXO42 (UniProt Q6P3S6) the log2 fold change was 0.04. Target HP1BP3 (UniProt Q5SSJ5) has a log2 fold change of 0.017. With GEMIN5 (UniProt Q8TEQ6) the log2 fold change was -0.013. HSD17B12 (UniProt Q53GQ0) was tested, and the log2 fold change was 0.022. Work on HNRNPF (UniProt P52597) yielded a log2 fold change of -0.017. Target GALNT2 (UniProt Q10471) has a log2 fold change of 0.038. In the case of IFT80 isoform 3 (UniProt Q9P2H3), the log2 fold change is reported as 0.005. Target GEMIN6 (UniProt Q8WXD5) has a log2 fold change of 0.015. Target FDPS (UniProt P14324) has a log2 fold change of -0.077. With GNAS (UniProt Q5JWF2) the log2 fold change was -0.027. Target GOPC (UniProt Q9HD26) has a log2 fold change of -0.066. FDXR isoform 7 (UniProt P22570) gave a log2 fold change of 0.072. HECTD1 (UniProt Q9ULT8) showed a log2 fold change of -0.023. GLUL (UniProt P15104) was tested, and the log2 fold change was -0.013.

These targets were tested with CCCCN(Cc1ccc(C(=O)NO)cc1)C(=O)Nc1ccccc1 [Nexturastat A] in the same assay as above.
Outline: as §1
Target HADHB (UniProt P55084) has a log2 fold change of -0.085. Work on GDPD1 (UniProt Q8N9F7) yielded a log2 fold change of -0.026. HBZ (UniProt P02008) showed a log2 fold change of -0.013. Work on FNTA (UniProt P49354) yielded a log2 fold change of -0.063. Target FUBP3 (UniProt Q96I24) has a log2 fold change of -0.114. With FAM91A1 (UniProt Q658Y4) the log2 fold change was 0.286 (active). GTF3C4 (UniProt Q9UKN8) was tested, and the log2 fold change was -0.052. Work on HSPA8 (UniProt E9PK54) yielded a log2 fold change of 0.227. Work on GNPAT (UniProt O15228) yielded a log2 fold change of -0.039. GTF2A2 (UniProt P52657) showed a log2 fold change of -0.091. HBA1 (UniProt P69905) showed a log2 fold change of 0.015. Work on GDI1 (UniProt P31150) yielded a log2 fold change of -0.051. Target HMOX2 (UniProt P30519) has a log2 fold change of -0.023. HMGN2 (UniProt P05204) gave a log2 fold change of -0.016. GYG1 (UniProt P46976) was tested, and the log2 fold change was 0.146. With FKBP3 (UniProt Q00688) the log2 fold change was -0.002. HEATR5B (UniProt Q9P2D3) was tested, and the log2 fold change was 0.219 (active). FKBP4 (UniProt Q02790) gave a log2 fold change of -0.027. Work on H2AFX (UniProt P16104) yielded a log2 fold change of 0.754. GUSB (UniProt P08236) showed a log2 fold change of 0.277. With HDAC6 (UniProt Q9UBN7) the log2 fold change was 0.522 (active). For FBXO42 (UniProt Q6P3S6), the log2 fold change was -0.072. HP1BP3 (UniProt Q5SSJ5) showed a log2 fold change of 0.108. GEMIN5 (UniProt Q8TEQ6) showed a log2 fold change of -0.004. In the case of HSD17B12 (UniProt Q53GQ0), the log2 fold change is reported as -0.111. With HNRNPF (UniProt P52597) the log2 fold change was 0.036. GALNT2 (UniProt Q10471) gave a log2 fold change of -0.032. Target IFT80 isoform 3 (UniProt Q9P2H3) has a log2 fold change of -0.021. In the case of GEMIN6 (UniProt Q8WXD5), the log2 fold change is reported as 0.134. FDPS (UniProt P14324) gave a log2 fold change of 0.068. For GNAS (UniProt Q5JWF2), the log2 fold change was -0.01. For GOPC (UniProt Q9HD26), the log2 fold change was 0.131. FDXR isoform 7 (UniProt P22570) showed a log2 fold change of -0.07. With HECTD1 (UniProt Q9ULT8) the log2 fold change was 0.273 (active). In the case of GLUL (UniProt P15104), the log2 fold change is reported as -0.02.
